What is called inhibition is the relative decrease from the control value, in per cent.

Our source for the inhibition values is PubChem BioAssay AID1626 (SRMLSC, 2009).

Hit rate of the full screen: of about 220,000 compounds, about 2,000 (0.91%) were called active. Not shown: some 2% with an inconclusive outcome. A selection follows. Measured potencies and affinities stand elsewhere. A number with no mark means an inactive call. No stated cut-off is given here; in the data, inconclusive means inhibition above about 80% without an active follow-up result; inactive means below that; test concentration not stated here.

The assay can be described thus: M. tuberculosis H37Rv growth inhibitors, H37Rv strain (AID 1626).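 Further: bacteria incubated seven days before Alamar blue readout; 0% = bacteria only wells and 100% = bacteria with antibiotic wells.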 The note with it: hits give high values, concentration not given here.
`COc1cccc(CNC(=O)Cn2nc(-c3ccc(Cl)cc3)ccc2=O)c1`: the inhibition was 4.51%.

With `CCOC(=O)C(C)Sc1nc(=O)n2cc(C)ccc2n1` (stereo not given), the inhibition is 3.92%.

As to `Cc1ccc([N+](=O)[O-])cc1NCC(=O)NN`, the inhibition is -8.54%. The value for `c1ccc2c(SCc3cn4ccccc4n3)nncc2c1` was -2.83%; that for `N=C(N)SCc1nc2ccccn2c1Br` was -11.2%; that for `CC(C)c1ccc2c(c1)C(c1cccs1)=NNC(c1ccncc1)=N2` was 0.38%.

Take `COc1ccc(-c2nnc3ccc(SC(C(C)=O)C(C)=O)nn23)cc1OC`: the inhibition was 2.29%. To `COc1ccc(NC(C)=O)cc1C#N` belongs 0.78%; to `O=C1OC2(CCCCC2)OC(=O)C1=CNc1ccc2c(c1)OCO2`, 55.9%; to `NS(=O)(=O)c1ccc(NC=C2C(=O)OC3(CCCCC3)OC2=O)cc1`, 4.66%. To `COCCCNC(=O)Cn1cc(C(C)=O)c2ccccc21` belongs -10.3%; to `CC1CCCC(NC(=O)COC(=O)[C@@H](NC(=O)c2ccco2)C(C)C)C1C` (stereo not given in full), -2.77%. Consider `Cc1ccc(NC(=O)c2cccs2)cc1`, for which the inhibition is -1.3%. To `CCc1cc2cc(C(=O)N3CCN(c4ccccc4)CC3)sc2s1` belongs 2.92%; to `CC(C)(C)c1ccc(C(=O)Nc2ccc(F)cc2)s1`, 12.9%. Consider `CCc1cc2cc(C(=O)Nc3ccccc3F)sc2s1`, for which the inhibition is 0.32%.

Regarding `Cc1cc(C(F)(F)F)nc(SCc2ccc(C(=O)O)o2)n1`, the inhibition is -10.7%. The value for `COc1ccc(Cn2c(=S)[nH]c3ccsc3c2=O)cc1` was -1.7%; that for `O=c1[nH]cc(COCC(F)(F)C(F)(F)C(F)(F)F)c(=O)[nH]1` was 5.87%.

As to `Cc1ccc(S(=O)(=O)N2CCC(C(=O)NNC(=O)c3ccccc3)CC2)cc1`, the inhibition is 0.71%. The value for `C/C(=N\NC(=O)c1cc(-c2ccncc2)nc2ccccc12)c1ccc(OC(F)F)cc1` was 0.28%; that for `C#CCNC(=O)C1=C[C@H](c2ccc3c(c2)OCO3)C[C@H](OCCCCO)O1` was -6.12%. For the molecule `COc1ccc(NC(=O)COC(=O)c2c3c(nc4ccccc24)CCCC3)cc1`, the inhibition was -13.1%. The value for `CCc1cccc(C)c1NC(=O)COC(=O)c1c2c(nc3ccccc13)/C(=C\c1cccs1)CCC2` was 1.95%; that for `CCCCNC(=O)COC(=O)c1c2c(nc3ccccc13)/C(=C/c1cccs1)CC2` was 36.5%; that for `CC(C)CNC(=O)COC(=O)c1c2c(nc3ccccc13)/C(=C/c1cccs1)CC2` was 32.2%. To `COc1ccc(-c2[nH]ncc2CN2CCC(N3CCSCC3)CC2)cc1F` belongs -4.08%; to `CCOC(=O)C(/C=C(\C#N)C(=O)OCC)=C(/N)N1CCN(c2ccccc2)CC1`, -0.44%. The value for `CCOC(=O)C(/C=C(\C#N)C(=O)OCC)=C(/N)N1CCN(c2ccc(OC)cc2)CC1` was 6.53%; that for `COc1ccc(C(=O)Nc2ccc(Cl)cn2)cc1Cl` was 12.4%. With `COC(=O)c1cc(NC(=O)CSc2nc(C)cc(=O)[nH]2)cc(C(=O)OC)c1`, the inhibition is -18.1%.

As to `CC(=O)Nc1ccc(N/C(N)=N/c2nc(C)cc(C)n2)cc1`, the inhibition was 4.6%. The value for `Cc1ccc(N/C(N)=N/c2nc(C)cc(C)n2)cc1` was -3.3%. `Cn1ccnc1Sc1ccc(/C=N/NC(=O)c2ccccc2[N+](=O)[O-])cc1[N+](=O)[O-]`: the inhibition was -13.1%. To `NC(=O)CSc1nnc(COc2ccccc2)n1CCc1ccccc1` belongs -4.55%; to `Cc1ccc(CNC(=O)C23CN(Cc4ccccc4)CC2C(c2ccc([N+](=O)[O-])cc2)=NO3)cc1` (stereo not given), 7.16%; to `CCCCCc1c(C)c(C#N)c2nc3ccccc3n2c1-n1ccnc1C`, -1.65%. Take `CCc1c(C)c(C#N)c2nc3ccccc3n2c1N(C)C`: the inhibition was -1.31%.

For the molecule `Cc1c(Cc2ccccc2)c(NCCN(C)C)n2c(nc3ccccc32)c1C#N`, the inhibition was -1.57%. To `Cc1cc(NCCCO)n2c(nc3ccccc32)c1C#N` belongs 1.01%. The value for `COC(=O)c1cc(C(=O)OC)cc(N2C(=O)CN=C2Nc2nc(C)cc(C)n2)c1` was -5.98%; that for `Cc1cc(C)c(NC(=O)c2c[nH]c(=S)n2-c2ccc(F)cc2)c(C)c1` was -1.12%. The value for `COc1ccc(-c2nc(C#N)c(NCCN(C)C)o2)cc1` was -2.85%; that for `COc1cccc(-c2csc(N3CCN(C(=O)Nc4ccc(Cl)cc4)CC3)n2)c1` was 80%.

As for `COc1cccc(-c2csc(N3CCN(C(=O)Nc4ccccc4OC)CC3)n2)c1`, the inhibition was 0.17%. To `COc1cccc(-c2csc(N3CCN(C(=O)Nc4ccc(F)cc4)CC3)n2)c1` belongs 20.3%. On to `COc1cccc(NC(=O)N2CCN(c3nc(-c4cccc(OC)c4)cs3)CC2)c1`, for which the inhibition was 79.8%. To `CCOP(=O)(OCC)C1(O)C(=O)Nc2ccc(Br)cc21` (stereo not given) belongs 0.14%. To `CCC1(C)Cc2c(sc3nnn(CC(=O)Nc4ccccc4)c(=O)c23)CO1` (stereo not given) belongs -3.81%; to `CCOc1ccc(NC(=O)C(CC(=O)O)Cc2ccccc2)cc1` (stereo not given), -4.45%; to `O=c1oc2ccccc2cc1-c1ccccc1`, -5.07%. In the case of `Cc1cccc(-c2noc(-c3ccoc3C)n2)c1`, the inhibition was 8.21%. To `O=c1oc2ccccc2cc1-c1nc(-c2ccccc2)no1` belongs 23.2%; to `COc1ccccc1-c1nc(-c2cccc(C)c2)no1`, 9.74%; to `O=c1oc2ccccc2cc1-c1ccc(O)cc1`, 30.4%. To `Cc1ccc(-c2csc(Cc3nc(-c4cc5ccccc5oc4=O)cs3)n2)cc1` belongs -1.52%. To `COC(=O)c1sc(SC)c(S(=O)(=O)C(C)C)c1N/N=C(\C#N)C(=O)c1ccccc1` belongs -10.6%.

Turning to `COc1ccc(Cn2cc3c(-c4ccc(F)cc4)nnc-3c3cc(OC)c(OC)cc32)cc1`, the inhibition is 64.8%.

For `CCOCC(=O)Nc1cc(Cl)ccc1C`, the inhibition is -11.6%. In the case of `On1c(-c2ccccc2Cl)nc2ccccc21`, the inhibition was 12.4%.

`COc1ccc(CNC(=O)CC2C(=O)NCCN2CC(C)(C)C)c(OC)c1` (stereo not given): the inhibition was -2.94%. The value for `Cc1ccccc1OC(C)C(=O)NCc1cccnc1` (stereo not given) was 1.38%.

As for `CCOC(=O)C1=C(CSCC(=O)OC)NC(=O)NC1c1cc(C)ccc1C` (stereo not given), the inhibition is 0.6%. The value for `Cc1cc(C)nc(NC(=O)/C=C/c2ccccc2Cl)c1` was 9.12%; that for `Cc1cc(C)nc(NC(=O)/C=C/c2ccccc2Cl)n1` was -5.04%; that for `O=C(Cn1nc(-c2ccccc2)nc1-c1ccccc1)N1CCOCC1` was -4.2%. To `COC(=O)[C@@]1(Cc2ccc(F)cc2)[C@H]2c3cc(C(=O)N(C)C)n(Cc4ccccn4)c3C[C@H]2CN1C(=O)c1ccccc1` belongs 8.03%.

On to `OC(COc1ccc2ccccc2c1)Cn1ccnc1` (stereo not given), for which the inhibition was 51.7%. The value for `O=C(CSCC(=O)N1CCN(c2ccccc2)CC1)Nc1nc(-c2ccc(Cl)s2)cs1` was 8.45%.

`CCOC(=O)N1CCN(C(=O)CSCC(=O)Nc2nc(-c3ccc(Cl)s3)cs2)CC1`: the inhibition is 16.6%. For the molecule `OC(CNC1CCCC1)COc1ccc(-c2ccccc2)cc1` (stereo not given), the inhibition is 10.9%. For `CCOc1ccc(OCC(O)CNC2CCN(Cc3ccccc3)CC2)cc1` (stereo not given), the inhibition was 1.56%. To `O=C(OCc1ccc(C(=O)c2ccccc2)cc1)c1cccc(-c2nnc(-c3ccccc3)o2)c1` belongs 20.2%.

For the molecule `O=c1oc(-c2ccccc2NS(=O)(=O)c2ccc3ccccc3c2)nc2ccccc12`, the inhibition is 7.84%. To `O=C(c1cc(-c2ccncc2)nc2ccc(Cl)cc12)N1CCN(Cc2ccc3c(c2)OCO3)CC1` belongs 0.94%.

For `CCOc1ccc(NC(=O)Cn2nnc3c(cnn3-c3ccc(F)cc3)c2=O)cc1`, the inhibition is 3.8%. To `C/C(Cc1ccccc1)=N/NC(=O)CNC(=O)C(c1ccccc1)c1ccccc1` belongs -1.53%.

Take `CCc1ccc(C2c3[nH]c4ccccc4c3CCN2C(=O)c2ccc(=O)n(C)n2)cc1` (stereo not given): the inhibition is 37.1%. The value for `CCc1ccc(C2c3[nH]c4ccccc4c3CCN2C(=O)c2cc[n+]([O-])cc2)cc1` (stereo not given) was 7.89%; that for `CCNC(=O)N1CCN(C(=O)NCC)CC1` was -2.46%. The value for `Cc1cc(/C=N/n2cnnc2)c(C)n1-c1ccc(Cl)cc1Cl` was 12.1%. Consider `Cc1cc(/C=N/n2cnnc2)c(C)n1-c1ccc(Cl)cc1`, for which the inhibition is 8.9%.

Regarding `CC(=O)Oc1ccc(C(=O)Nc2cc(NC(=O)c3ccc(OC(C)=O)cc3)cc(C(=O)NC(C)(C)C)c2)cc1`, the inhibition is -1.93%. To `CCN1CCC(O)(c2ccccc2)C(C(=O)c2ccccc2)C1` (stereo not given) belongs 50.9%. To `CCCCN1CCC(O)(c2ccccc2)C(C(=O)c2ccccc2)C1` (stereo not given) belongs 5.96%.

For `O=S(=O)(N1CCOCC1)N1CCN(c2ccc(F)cc2)CC1`, the inhibition is -7.1%. To `Cc1[nH]c(=O)[nH]c(=O)c1/C=C/C(=O)O` belongs -8.34%. The value for `Nc1c(C(=O)OCC(=O)NCc2ccccc2)[nH]c(=O)[nH]c1=O` was -4.41%. The value for `CCOc1ccc2nc(SCC(=O)N(C)C)[nH]c2c1` was -11.1%.

`CO/N=C(/CS(=O)Cc1ccc(Cl)cc1)c1ccc(Cl)cc1` (stereo not given): the inhibition is 1.17%.

With `CCCNS(=O)(=O)c1ccc(OCC(=O)NCCC2=CCCCC2)cc1`, the inhibition is 13.8%. The value for `COC(=O)COc1ccc(S(=O)(=O)NCCC2=CCCCC2)cc1` was 25.1%; that for `Cc1cccc(C)c1NC(=O)CNC(=O)CCC(=O)c1cccs1` was -5.43%; that for `Cc1ccc(NC(=O)c2snc3ccc(Cl)cc23)cc1C` was 6.9%. To `CC(C)c1ccc(NC(=O)c2csnn2)cc1` belongs -0.83%.
